Bioassay records as filed in PubChem.
This is a sample that favours compounds with a hit; in the whole collection about 2.2% have one here.
FAS TE block = FAS thioesterase (human) inhibition; 360,000 tested, 0.67% active; AID 602261; P49327; recombinant FAS-TE, OMFH fluorogenic substrate, fluorescence endpoint; inhibition, % at 15 µM;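 active means compounds whose normalised, plate-corrected inhibition of enzyme fluorescence in the single-dose primary screen is 50% or more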
PLC-gamma1 inh = blocks human PLC-gamma1 enzyme activity; inhibition, % at 12.2 µM; 370,000 tested, 0.84% active; purified PLC-gamma1, fluorogenic substrate, fluorescence; in the data active means inhibition above about 9.5%
H9c2 protect = modulators protecting cardiomyocytes from myocardial damage. 360,000 tested, 0.63% active. H9c2 cardiomyocytes, H2O2 injury protection, ATPLite, 2 h. AID 588492. protection from H2O2 cell death, % at 20 µM;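 active means compounds giving at least 50% protection of heart cells from peroxide-induced death in the single-dose screen, raw or plate-pattern-corrected value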
PLCb3 inh = blocks human PLC-beta3 enzyme activity | Purified PLC-beta3, fluorogenic substrate, fluorescence | inhibition, % at 12.2 µM | 370,000 tested, 0.18% active | AID 720704
PLCgamma1 ctr = counter-screen for PLC-beta3 inhibitors: inhibitors of human PLC-gamma1; shares compounds with PLC-gamma1 inh; purified PLC-gamma1, fluorogenic substrate, fluorescence; inhibition, % at 12.3 µM; 3,300 tested, 3.1% active; in the data active means inhibition above about 9.5%
PLCbeta3 conf = confirmation of human PLC-beta3 inhibitors; shares compounds with PLC-gamma1 inh; purified PLC-beta3, fluorogenic substrate fluorescence; 3,300 tested, 1% active; inhibition, % at 12.3 µM
A number is an active result; i = inactive; nt = no result shown. Unless noted, no stated cut-off is given here; in the data, active means inhibition above about 11%; inactive means the rest.

SMILES | FAS TE block | PLC-gamma1 inh | H9c2 protect | PLCb3 inh | PLCgamma1 ctr | PLCbeta3 conf
O=C(NCC(c1ccccc1)c1ccccc1)[C@H](Cc1c[nH]c2ccccc12)NC1(C(=O)NC2CCCCC2)CCC1 | nt | 10.0 | nt | i | i | i
CCOC1=C2CN(S(=O)(=O)c3ccc(Cl)cc3)[C@H](c3ccccc3)C[C@@H]2N(S(=O)(=O)c2ccc(C)cc2)[C@H](c2ccccc2)C1 | i | i | i | i | nt | nt
CCN(Cc1ccccc1)C(=O)CCCN1C(=O)COc2ccc(C)cc21 | nt | i | nt | i | nt | nt
CC(C)(C)OC(=O)NCc1cc(F)ccc1/C=C/S(=O)(=O)NC1CCCC1 | nt | 9.8 | nt | i | i | i
O=C(C1CCC1)N1CCc2cc(S(=O)(=O)C3CCN(Cc4ccc(F)cc4)CC3)ccc21 | nt | i | nt | i | nt | nt
O=C(c1ccc(Br)cc1)c1cc([N+](=O)[O-])ccc1N1CCCCC1 | i | 13.5 | i | i | i | i
O=C(NCc1ccccc1)[C@H]1CCCN1 | nt | i | nt | i | nt | nt
COc1cccc(NC(=O)N2CCN(c3nnnn3-c3ccccc3)CC2)c1 | i | 10 | i | i | i | i
COc1cc(/C=N/Nc2nc(Nc3ccccc3)nc(N3CCCCC3)n2)ccc1OCC(=O)O | i | 11.6 | i | i | i | i
CCOC(=O)[C@]12CCCCC/C=C\1N(CCc1ccc(Cl)cc1)C(=O)[C@H]2CC(=O)NCC1CCCCC1 | nt | i | nt | i | nt | nt
COc1cc(C(=O)Nc2ccc3c(c2)C(=O)N(CCC(=O)O)C3=O)cc(OC)c1OC | i | 11.3 | i | i | 9.5 | i
Cc1ccc(S(=O)(=O)N2CCCC2C(=O)NC2CCCCC2)cc1 (stereo unspecified) | i | 12 | i | i | i | i
COC(=O)c1cccc2c([N+](=O)[O-])c(NC(C)=O)cc(C(=O)OC)c12 | nt | i | nt | i | nt | nt
O=C(CNC(=O)C1COc2ccccc2O1)N/N=C\c1ccccc1Cl (stereo unspecified) | i | i | i | i | nt | nt
COc1ccc(C2=NN(C(=O)CSC3=NN4CCCC(=O)N=C4S3)C(c3cccc(OC)c3OC)C2)cc1 (stereo unspecified) | i | 9.7 | i | i | i | i
O=C(CNCCC1=CCCCC1)Nc1ccccc1N1CCCCC1 | i | 11.6 | i | i | i | i
COc1ccc(C2NC(=O)NC(C)=C2C(=O)OCC2CCCCC2)cc1OC (stereo unspecified) | i | 11 | i | i | i | i
Cc1ccccc1CS(=O)(=O)CCC(=O)NCc1ccc(F)cc1Cl | i | i | i | i | nt | nt
COc1ccc(CNC(=O)C[C@H]2C(=O)N(Cc3ccc(OC)cc3)C[C@@H]2Cc2ccccc2)cc1 | i | 11 | i | i | i | i
O=C(Nc1cccc(S(=O)(=O)Nc2ccc(Cl)cc2)c1)c1ccccn1 | i | 9.7 | i | i | i | i
Cc1ccnc(NC(c2ccccc2)c2ccc3cccnc3c2O)c1 (stereo unspecified) | i | i | i | i | nt | nt
COC(=O)c1ccc(C2c3c(oc4ccccc4c3=O)C(=O)N2CCCN2CCOCC2)cc1 (stereo unspecified) | i | i | i | i | nt | nt
COc1cc([N+](=O)[O-])cc(/C=N/NC(=O)c2cc(-c3ccccc3)nc3ccccc23)c1O | i | i | i | i | nt | nt
CCOC1=C2CN(S(=O)(=O)c3ccc(C)cc3)C(c3ccc(CC)cc3)CC2n2c(=O)n(-c3ccccc3)c(=O)n2C1 (stereo unspecified) | nt | i | nt | i | nt | nt
COc1ccc(CN(C)Cc2ccccc2)c(OC)c1OC | i | 11 | i | i | i | i
SMILES | FAS TE block | PLC-gamma1 inh | H9c2 protect | PLCb3 inh | PLCgamma1 ctr | PLCbeta3 conf
CC(C)C[C@H](NC1(C(=O)NCCc2c[nH]c3ccccc23)CCOCC1)C(=O)NCCCc1ccccc1 | nt | i | nt | i | nt | nt
C[N+]1(C)CCC(OC(=O)C(O)(c2ccccc2)C2CCCC2)C1 (stereo unspecified) | i | 10 | i | i | i | i
Cc1cc2nc(-c3ccc(F)cc3)c(CC(C)(C)C)n2c(C)c1Br | i | i | i | i | nt | nt
Cc1ccc(C(NC(=O)c2cccc(S(=O)(=O)N3CCN(C)CC3)c2)c2ccccc2)cc1 (stereo unspecified) | i | 10.1 | i | i | i | i
CC(=O)Nc1ccc(NC(=O)c2csc([C@@H]3O[C@H](CO)[C@H](O)[C@H](O)[C@H]3O)n2)cc1 | i | i | i | i | nt | nt
Cc1cc(C)nc(N(C#N)CCOc2ccc(Cl)cc2)n1 | i | 9.8 | i | i | i | i
CCCNC(=O)c1cccc(Cn2nc(C)c(Br)c2C)c1 | i | 12.2 | i | i | i | i
C=CCN1C(=O)/C(=C/N(C)C)S/C1=N\S(=O)(=O)c1cccs1 | i | i | i | 12 | i | i
CC1=CC(=O)C(C(C)C)=CC1=NC(=O)c1ccc(C)cc1 | i | 11 | i | 11 | i | i
O=[N+]([O-])c1ccc(NCc2ccncc2)cc1 | i | 13 | i | i | i | i
Cc1ccc2cc(F)ccc2n1 | i | i | nt | i | nt | nt
O=C1CCCC(O)=C1N=Nc1c(Cl)cc(Cl)cc1Cl | i | 10.2 | i | i | i | i
COc1ccc(NS(=O)(=O)c2ccc(S(=O)(=O)N3CCCC3)cc2)cc1Cl | i | 14.6 | i | i | i | i
Cc1sc2nc(CSCC(=O)Nc3c(F)cccc3F)[nH]c(=O)c2c1C | i | i | i | i | nt | nt
